Assay: MM1S cell viability effects, profiling panel, calcein-AM fluorescence, 48 h, basal (AID 1165);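 further: viability of MM1S multiple myeloma cells under basal unstimulated conditions; test concentration not given here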
Details: higher = more signal

Compound	z-score
CN1C(=O)[C@]2(CCC(=O)OC(C)(C)C)N=C(c3ccc(OCCCO)cc3)O[C@@H]2c2ccccc21	-0.964
CC(c1ccccc1)C(O)C1C=CC2C(=O)N(c3ccccc3)C(=O)C2N1Nc1ccc(C#N)cc1 (stereo unspecified)	0.401
COCCOC(=O)N1C(=O)[C@@]2(c3cc(C#CCCO)ccc31)[C@H](C(=O)N1CCN(c3ncccn3)CC1)[C@H]1C(=O)O[C@H](c3ccccc3)[C@H](c3ccccc3)N1[C@@H]2c1ccc(O)cc1	0.14
C#CCN(C/C=C/c1ccccc1)[C@H](CO[Si](C)(C)C(C)(C)C)c1ccccc1	-0.848
NCCCC[C@@H]1NC(=O)[C@H]2C[C@@H](C(=O)O)[C@@H](c3cccc(OCCO)c3)N2C1=O	-1.81
[N-]=[N+]=NCc1ccccc1C[C@]1(C(=O)N2CCCCC2)N=C(c2ccc(OCCCO)cc2)O[C@H]1c1ccccc1	-2.59
CCCCC(=C=CC[C@H](O)c1ccc(OCCO)cc1)C[C@H](O)c1ccccn1	-0.556
CN(C)C(=O)[C@@]1(CCS(=O)(=O)c2ccccc2)N=C(c2ccc(OCCCO)cc2)O[C@H]1c1ccccc1N=[N+]=[N-]	-1.68
[N-]=[N+]=NCc1ccccc1[C@@H]1OC(c2ccc(OCCCO)cc2)=N[C@]1(Cc1ccccc1)C(=O)NCc1ccccc1	-0.856
O=C(NCCO)C1=C[C@H](Oc2ccccc2I)[C@@H](O)[C@H](NCc2ccc(F)cc2)C1	-0.217
COc1ccc([Si](C)(C)[C@@H]2[C@@H](CC(=O)N(CCO)Cc3ccccc3)O[C@]3(C(=O)N(Cc4ccc(N5CCC5=O)cc4)c4ccccc43)[C@H]2C)cc1	-1.28

Source: PubChem BioAssay
